From PubChem BioAssay AID1347145 (National Center for Advancing Translational Sciences (NCATS), 2019) come the findings set out here.

Inconclusive results are not listed. Active and inactive are the calls of the source. The call rests on the fitted dose curve; in most records, active means well fitted inhibition curve with a large enough effect; inconclusive means small, poorly fitted or top-dose-only effect; inactive means no such curve, though single readings can be large or run the other way.
Further: 0% is about no effect.

Sequence of N-terminal Xaa-Pro-Lys N-methyltransferase 1 (Homo sapiens) (Q9BV86 whole entry, looked up): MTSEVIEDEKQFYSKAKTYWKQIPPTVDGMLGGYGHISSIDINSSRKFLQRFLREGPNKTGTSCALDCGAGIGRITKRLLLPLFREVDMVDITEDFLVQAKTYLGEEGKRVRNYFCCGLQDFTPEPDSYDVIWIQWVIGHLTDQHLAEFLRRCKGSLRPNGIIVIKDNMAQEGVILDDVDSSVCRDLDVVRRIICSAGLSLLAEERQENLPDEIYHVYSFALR

In the experiment the target is N-terminal Xaa-Pro-Lys N-methyltransferase 1 (Homo sapiens) (UniProt Q9BV86). As to the kind of experiment: qHTS Assay for Inhibitors of N-terminal methyltransferase 1 (NTMT1): MTaseGlo Assay Confirmatory Screen, Round 1. The note with it: Recombinant NTMT1, MTase-Glo SAH luminescence; series mostly up to 57.1 µM; activity change, negative = inhibition: at the top concentration. A digest of the protocol:
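Luminescence from MTase-Glo conversion of SAH to ATP measured activity after a 30 min RT reaction with 1 µM SPKRIA substrate, 100 µM SAM and 125 nM enzyme. Normalization used no-enzyme and DMSO controls, followed by Hill fitting.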
(In general: Quantitative high-throughput screening tests each substance at several concentrations.)
Turning to `COc1cc2c(NC3CCN(C)CC3)nc(N3CCCN(C)CC3)nc2cc1OCCOCCN1CCCC1`, the “activity change, negative = inhibition” value was -15% (inactive).

Regarding `NC(=O)c1ccc[n+]([C@@H]2O[C@H](COP(=O)([O-])OP(=O)(O)OC[C@H]3O[C@@H](n4cnc5c(N)ncnc54)[C@H](O)[C@@H]3O)[C@@H](O)[C@H]2O)c1`, the “activity change, negative = inhibition” value is 360% [at 19 µM] (inactive).

Consider `COc1cc2c(NC3CCN(C(C)C)CC3)nc(N3CCC(N4CCCC4)CC3)nc2cc1OCCCN1CCCCC1`, for which the “activity change, negative = inhibition” value is -5.53% (inactive).

`COc1cc2nc(N3CCN(C)CC3)nc(NCCCN(C)C)c2cc1OC`: the “activity change, negative = inhibition” value is -3.31% (inactive).

On to `COc1cc2c(NC3CCN(C)CC3)nc(N3CCCN(C)CC3)nc2cc1OCCN(C)CCN(C)C`, for which the “activity change, negative = inhibition” value was -16.7% (inactive).
